High-throughput results: PubChem BioAssay, SRMLSC
Autofluor 339: intrinsic fluorescence of library compounds, ex339/em460 – biochemical, MLSMR library, data from DPM-DC assay, artefact control, profiling panel | compound autofluorescence, ex339/em460 nm, NADH buffer; hits give high values; 1 = no-compound wells, NADH background | fluorescence fold increase at 10 µM | 65,000 tested, 5.5% active;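 active means at 10 µM, mean starting fluorescence two-fold or more over control wells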;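 further: signal is the first read of a kinetic run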
PMK inhibit: inhibitors of Streptococcus pneumoniae phosphomevalonate kinase; inhibition, % at 10 µM; purified PMK, PK/LDH-coupled NADH absorbance 340 nm; 65,000 tested, 0.49% active; AID 539;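 active means top-ranked compounds by inhibition in the single 10 µM screen, taking a fixed number of the strongest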;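 further: 0% = full reaction with DMSO carrier and 100% = background rate without enzyme reaction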
Spn DPM-DC inh: inhibitors of Streptococcus pneumoniae diphosphomevalonate decarboxylase; calls only at 10 µM; AID 556; 65,000 tested, 0.49% active; purified DPM-DC, PK/LDH coupled NADH fluorescence;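 active means the 320 compounds with the highest percent inhibition in the single-dose primary screen, excluding strongly autofluorescent ones, cut at about 32% in these data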;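 further: kinetic rate of NADH fluorescence loss reporting ADP formed by the decarboxylase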
Spn MK inh: blocks S. pneumoniae mevalonate kinase. purified MK, PK/LDH-coupled NADH absorbance 340 nm. inhibition, % at 10 µM. 65,000 tested, 0.48% active;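 active means ranked among the strongest by inhibition in the single 10 µM screen, a fixed top-ranked set picked for dose follow-up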
NADH enzymes: inhibition of NAD/NADH coupling enzymes, library profiling; coupled PK/LDH NADH assays, four targets; IC50, µM (titrated, usually from 10 µM), for the others: top-dose inhibition; 65,000 tested, 0.02% active;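 active means single-dose screening hits from any of four coupled enzyme assays that gave an IC50 when retested across doses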;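 further: the DPM-DC format reads NADH fluorescence rather than 340 nm absorbance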
A340 absorber: absorbance at 340 nm | compound absorbance at 340 nm, fold over control | fold change at 10 µM | 65,000 tested, under 10 active;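 active means at 10 µM dose, initial 340 nm absorbance at least 2 fold that of control wells; inactive means change under 2 fold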;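 further: initial absorbance extrapolated from kinetic A340 decline of NADH oxidation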
* marks the source's active call; other numbers are inactive results; i = inactive; . = no result shown; + = active, no number; [ ] = another dose, or the depositor's remark. A selection: hits, their analogues and other compounds. The true share with any hit is near 6.3%.

SMILES	Autofluor 339	PMK inhibit	Spn DPM-DC inh	Spn MK inh	NADH enzymes	A340 absorber
Cc1cc(N2CCOCC2)nc2ccc(NC(=O)CCC(=O)N3CCC4(CC3)OCCO4)cc12	4.8*	13	.	8	11%	1.1
CC1=[N+]([O-])C2(N)CCc3nonc3C2(O)C1 (stereo not given)	1.1	1	i	0	0%	1.1
CCCCOCCCn1c(N)c(C(=O)OCCOC)c2nc3ccccc3nc21	2.3*	5	.	12	9%	1.1
CCOC(=O)C1SC2(C(F)(F)F)CC1(O)c1c(C)cc(C)nc1O2 (stereo not given)	1.1	0	i	11	4%	1
COC(=O)c1c(C)n(Cc2ccc3c(c2)OCO3)c2ccc(O)cc12	1.1	2	i	8	2%	0.99
Cn1cc(CCC(=O)N2CCC3(CC2)OCCO3)c2ccccc21	1	21	i	3	8%	0.97
CCOC(=O)c1c(N)n(Cc2ccc(OC)cc2)c2nc3ccccc3nc12	3.9*	4	.	6	5%	1
CCOC(=O)N(C)c1ccc(C(O)(C(=O)OCC)C(F)(F)F)cc1 (stereo not given)	1.1	2	i	14	8%	1.1
Cc1cc(C)n(CCOC(=O)C2C(C=C(Cl)Cl)C2(C)C)n1 (stereo not given)	1.1	6	i	2	3%	1
CC(=Nc1ccc2c(c1)CCC2)c1c(O)n(C)c(=O)n(C)c1=O	1.1	3	i	0	1%	1.1
CCOC(=O)c1cc2c(cn1)[nH]c1ccccc12	2.2*	9	+[fluoresces]	9	6%	0.98
Cn1c(O)c(C=NC2CC(C)(C)NC(C)(C)C2)c(=O)n(C)c1=O	1.1	21	i	0	7%	1
c1ccc2c(CN3CCN(C4CCCCC4)CC3)c[nH]c2c1	1.2	0	i	9	3%	1
COC(=O)c1c(N)n(Cc2ccc(OC)cc2)c2nc3ccccc3nc12	3.7*	1	.	5	3%	1.1
CC(c1ccc(F)cc1)n1cc(C(=O)NCc2ccc3c(c2)OCO3)nn1 (stereo not given)	1.1	0	i	5	2%	1.1
COc1ccc(C2=NCC(=O)N(CC(=O)NCc3ccco3)c3sc4c(c32)CCCC4)cc1OC	1	15	i	0	5%	1
COc1ccc(-c2cc(C(F)(F)F)n3nc(C(=O)N4CCC5(CC4)OCCO5)cc3n2)cc1OC	1.6	9	+	5	23%	1.2
Oc1ccc(Br)cc1CN1CCN(c2ccccc2)CC1	1.1	0	i	3	1%	1
COCCn1cc(C(=O)N2CCC3(CC2)OCCO3)c2c3ccccc3n(C)c2c1=O	4.3*	13	.	0	7%	1
CCC(C)NC(=O)c1c(N)n(CC2CCCO2)c2nc3ccccc3nc12 (stereo not given)	2.5*	17	.	8	4%	1
COc1ccc(Cn2c(N)c(C(=O)NCc3ccco3)c3nc4ccccc4nc32)cc1OC	3.7*	6	.	7	7%	1
COc1cc(C)c(CN2CCN(c3ccccc3)CC2)cc1C	1.1	8	i	49*	19%	1.1
COCCOC(=O)c1c(N)n(Cc2ccccc2)c2nc3ccccc3nc12	3.9*	12	.	10	11%	1.1
O=c1c2ccccc2[se]n1-c1ccccc1	1.1	100*	+	72*	56µM*	1.1
COCCOC(=O)c1c(N)n(Cc2ccc(OC)cc2)c2nc3ccccc3nc12	3.9*	10	.	8	9%	1.1
CCOP(=O)(C#CC(C)(C)C)C1(O)CCCCC1 (stereo not given)	1.1	1	i	1	1%	1.1
Cn1c2ccccc2c2c(C(=O)N3CCC4(CC3)OCCO4)cn(C3CCCC3)c(=O)c21	2.1*	17	.	16	17%	1.1
CC1(C)C2CC=C(CN3CCC(O)CC3)C1C2 (stereo not given)	1.1	0	i	38	14%	1.1
